Laboratory results as given in PubChem BioAssay AID488922 (Johns Hopkins Ion Channel Center, 2010).
Hit rate of the full screen: of about 310,000 compounds, about 3,800 (1.2%) were called active.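 Rule for the calls: active = ratio B-score over 3 SD below the library mean, with starting fluorescence within 5 SD of its mean; inactive = the rest, inconclusive results apart.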 Many of the other results were omitted from the sample, so actives are more common in it than they were.

Target: Potassium channel subfamily K member 9 (Homo sapiens) (UniProt Q9NPC2)
Test: blockers of human TASK-3 (KCNK9) channel – HEK293 cells, thallium flux, primary screen (AID 488922);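 for B-score: negative B-score means less thallium flux so channel inhibition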
Conditions: HEK293 KCNK9, FluxOR thallium flux fluorescence, at 10 µM; active compounds read low

Potassium channel subfamily K member 9 (Homo sapiens), sequence (Q9NPC2 whole entry, looked up): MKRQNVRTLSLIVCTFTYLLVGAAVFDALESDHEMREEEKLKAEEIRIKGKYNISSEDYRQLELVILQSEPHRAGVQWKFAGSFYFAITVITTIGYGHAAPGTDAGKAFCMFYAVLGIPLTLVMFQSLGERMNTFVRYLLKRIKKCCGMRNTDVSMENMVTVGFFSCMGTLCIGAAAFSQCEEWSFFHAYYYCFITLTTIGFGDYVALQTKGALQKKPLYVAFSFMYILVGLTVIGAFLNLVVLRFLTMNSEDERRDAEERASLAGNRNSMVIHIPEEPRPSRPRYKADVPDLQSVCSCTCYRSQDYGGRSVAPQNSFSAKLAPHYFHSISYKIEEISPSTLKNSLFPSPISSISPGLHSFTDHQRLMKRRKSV

Row | SMILES | B-score
1 | CCN(c1ccccc1)S(=O)(=O)c1cc2c(cc1C)n(C)c(=O)c(=O)n2C | inactive
2 | CN(C)C(=O)c1ccc2c(c1)C1C3CCC(C3)C1C(c1ccccc1)N2 (configuration not stated) | inactive
3 | O=C(CCSCCc1ccccn1)Nc1nccs1 | inactive
4 | COCCNC(=O)Cn1cc(C(=O)c2cccs2)c2ccccc21 | inactive
5 | CN(CCC(=O)Nc1cc(S(=O)(=O)N(C)C)ccc1Cl)CC(=O)Nc1ccc(F)cc1 | -12.2 (active)
6 | COc1cc(/C=C/C(=O)O)cc(S(=O)(=O)Nc2ccccc2C(=O)NCCc2ccccc2)c1OC | inactive
7 | COc1ccc(C(=O)Nc2ccccc2C(=O)N/N=C/c2ccc(O)c(OC)c2)cc1 | -10.2 (active)
8 | Cc1ccc(NC(=O)c2cc3ccccc3o2)cc1 | inactive
9 | O=C(N/C(=C\c1ccc(O)cc1)C(=O)N1CCCCC1)c1ccccc1 | inactive
10 | Cc1cc(C)c(SCCc2ccncc2)c(C)c1 | inactive
11 | O=C(/C=C/c1ccc([N+](=O)[O-])cc1)NCCSCc1ccco1 | inactive
12 | Cc1ccc2c(c1)N(CC(=O)N1CCC(O)CC1)C(=O)CO2 | inactive
13 | COc1ccc(N(CCC#N)S(=O)(=O)c2ccc(Cl)cc2)cc1 | inactive
14 | O=C(Nc1ccc(Oc2ccccc2)cc1)c1ccco1 | -10.1 (active)
15 | Cc1ccccc1NC(=O)COc1cccc2c1CCNC2=O | inactive
16 | CSc1cccc(NC(=S)N(Cc2ccccc2)Cc2ccccn2)c1 | inactive
17 | COc1ccccc1C1C(C#N)=C(N)Oc2c1c(-c1ccccc1)nn2-c1ccccc1 (configuration not stated) | inactive
18 | CN(C)c1ccc(CNC(=O)CN2C(=O)COc3ccc(S(=O)(=O)N4CCCC4)cc32)cc1 | inactive
19 | COc1ccc(-c2cc(C(F)(F)F)nc(NCc3cccnc3)n2)cc1 | inactive
20 | N/C(Cc1ccc([N+](=O)[O-])cc1)=N\OC(=O)COc1ccc2ccccc2c1 | -7.84 (active)
21 | COC(=O)c1cc2nc(-c3ccccc3)cc(C(F)(F)F)n2n1 | inactive
22 | CC(C)CC(=O)Nc1ccc(Cc2ccncc2)cc1 | inactive

Row | SMILES | B-score
23 | CNC(=O)C(=O)N/N=C/c1ccccn1 | inactive
24 | COc1cccc(CNS(=O)(=O)c2ccc3c(c2)CC(C)N3C(=O)C2CCC2)c1 (configuration not stated) | inactive
25 | CC1=NN(c2cccc(Cl)c2)C(=O)C12CC(C)=C(C)CS2 (configuration not stated) | -11.1 (active)
26 | CCOC(=O)Cc1cc(=O)[nH]c(/N=C(\N)Nc2ccc(OC)cc2)n1 | inactive
27 | c1coc(CNc2ncnc3ccccc23)c1 | inactive
28 | Cc1ccc(CN(Cc2cccnc2)C(=S)Nc2cccc(Cl)c2C)cc1 | -6.65 (active)
29 | CCCc1nc2c(c(=O)c3ccccc3n2C)c(=O)n1-c1cc(C)cc(C)c1 | inactive
30 | N/C(=N\S(=O)(=O)c1ccc(Cl)cc1)N1CCOCC1 | inactive
31 | COC(=O)c1ccccc1Sc1c(/C=N/OCc2ccc(Cl)cc2)c(C(F)(F)F)nn1C | inactive
32 | O=C(/C=C/c1ccccc1)Oc1coc(CSc2ncccn2)cc1=O | inactive
33 | Cc1ccc(CCNC(=O)C2CCN(S(=O)(=O)N3CCCC3)CC2)cc1 | inactive
34 | O=C(C[C@H]1C(=O)N(c2ccc(F)c(F)c2)C[C@@H]1Cc1ccccc1)Nc1ccccc1 | -12.2 (active)
35 | COc1ccc(OC)c(-c2csc(-c3cccs3)n2)c1 | -11.7 (active)
36 | Cc1cc(CNCc2c(C(=O)N(C)Cc3ccccc3)nc3ccccn23)nn1C | inactive
37 | CC(C)(C)n1nnnc1C(c1ccc(F)cc1)N1CCN(Cc2ccc3c(c2)OCO3)CC1 (configuration not stated) | inactive
38 | Cc1ccc(OCC(=O)Nc2ccc(NC(=O)c3cccs3)cc2)c(C)c1 | inactive
39 | O=C(c1ccc(CSc2ccccc2)cc1)N1CCCCCC1 | inactive
40 | NC(=O)c1ccc(NC(=O)COC(=O)c2c3c(nc4ccccc24)/C(=C\c2ccc4c(c2)OCO4)CCC3)cc1 | inactive
41 | COC(=O)Cc1ccc(N(Cc2ccccc2F)S(=O)(=O)c2ccc(Br)cc2)cc1 | -6.88 (active)
42 | CCOc1ccc(CN(Cc2ccco2)S(=O)(=O)c2ccc(-n3cnnn3)c(OC)c2)cc1 | inactive
43 | O=C1CC2(CC(c3ccc(Cl)cc3)=NO2)C(=O)N1c1ccccc1 (configuration not stated) | inactive
44 | COC(=O)CCCC1=CC2=C(c3ccccc3)C(=O)C(C)(OC(=O)C3CCCC3)C(=O)C2=CN1c1ccc(OC)cc1 (configuration not stated) | inactive

Row | SMILES | B-score
45 | Fc1ccc(/C=N/Nc2nc(-c3cccnc3)nc3ccccc23)cc1 | inactive
46 | CCCCn1ccnc1C(=O)c1cccc(S(=O)(=O)N2c3ccccc3CC2C)c1 (configuration not stated) | -11.8 (active)
47 | COc1ccccc1N1CCN(C(=O)c2cc3c(-c4ccc(Cl)cc4)nn(C)c3s2)CC1 | -13.6 (active)
48 | COc1cccc(CNC(=O)C(=O)NCCC2CCCCN2S(=O)(=O)c2ccc(C)cc2)c1 (configuration not stated) | inactive
49 | COc1ccc2[nH]c(C)c(CCN(Cc3cccs3)C(=S)Nc3ccccc3OC)c2c1 | inactive
50 | Cc1ccc(CNC(=O)C2(C(F)(F)F)C/C(=C\Cc3ccccc3)CCCO2)o1 (configuration not stated) | inactive
51 | O=C(COC(=O)C1CC2C=CC1C2)Nc1ccccc1 (configuration not stated) | inactive
52 | Cc1nc2nc(SCC(=O)Nc3cccc(F)c3)[nH]c2cc1Br | inactive
53 | COc1cccc(CC2(CO)CCCN(Cc3ccc(OC(F)F)cc3)C2)c1 (configuration not stated) | inactive
54 | COc1cccc(NC(=O)c2ccc(Cn3cc([N+](=O)[O-])cn3)o2)c1 | inactive
55 | COc1cccc2cc(C(C)N(CCCN3CCOCC3)C(=O)Nc3ccc(Cl)cc3)oc12 (configuration not stated) | -9.66 (active)
56 | CCCCC(CC)CNC(=O)C(=O)C1C(=O)Nc2ccccc21 (configuration not stated) | inactive
57 | CCCn1c(CCNc2nc(-c3ccc(OC)cc3)cs2)nc2ccccc21 | inactive
58 | CN(C)S(=O)(=O)c1cccc(NC(=O)Cc2ccsc2)c1 | inactive
59 | O=C(OCCN1CCOCC1)C1(c2ccccc2)CCCCC1 | inactive
60 | CC(=O)Nc1ccc(/C=N/Nc2ccc(C(=O)c3c(C)cc4ccccn34)cc2[N+](=O)[O-])cc1 | inactive
61 | COc1ccccc1-n1ccnc(SCC(=O)NC2CCCCC2)c1=O | inactive
62 | CCOc1c(OC)cccc1C(=O)NCC1(c2ccccc2)CCCC1 | inactive
63 | COc1ccc(C(=O)CSc2nc(C)cc(C)n2)cc1[N+](=O)[O-] | inactive
64 | CC1(C)CC(=O)C(C2c3ccccc3S(=O)(=O)c3ccccc32)C(=O)C1 | inactive
65 | Cc1ccc(C2CC(=O)NC(SCC(=O)OCc3ccccc3)=C2C#N)o1 (configuration not stated) | inactive
66 | O=C(CNC1CCCCC1)NCC1(c2ccccc2)CCCC1 | -7.46 (active)

Row | SMILES | B-score
67 | CCCCC(=O)Nc1c2c(nn1-c1ccc([N+](=O)[O-])cc1)CS(=O)(=O)C2 | inactive
68 | Cc1ccc(C2Nc3ccccc3C(=O)N2CCN2CCNC2=O)cc1 (configuration not stated) | inactive
69 | COc1ccccc1-c1nnc(-c2ccc(F)cc2)o1 | inactive
70 | Cn1ccs/c1=N\S(=O)(=O)c1ccc(C(C)(C)C)cc1 | inactive
71 | C/C=N/NC(=O)CCCC(=O)N/N=C/C | inactive
72 | COc1ccc(NC(=O)c2cc3nc(-c4ccccc4)cc(C)n3n2)cc1OC | inactive
73 | O=c1cc(Cl)c2ccccc2n1-c1ccccc1 | inactive
74 | Brc1ccc(-c2noc(-c3ccccc3)n2)o1 | inactive
75 | O=C(COC(=O)c1ccccc1NC(=O)c1ccco1)Nc1ccc2c(c1)OC(F)(F)O2 | -8.01 (active)
76 | O=C(COC(=O)c1cccs1)NCc1cccs1 | inactive
77 | O=C(NCC1CCCO1)c1cc2c([nH]c3ccccc32)c(-c2ccc(F)cc2)n1 (configuration not stated) | inactive
78 | CC(C)(C)c1ccc(CN2C(=O)c3ccccc3S2(=O)=O)cc1 | inactive
79 | Cc1ccc(O)c(CNc2nc3ccccc3n2C)c1 | inactive
80 | COc1ccc(-c2nnn(CC(=O)N(CCO)C(C(=O)NC3CCCC3)c3ccc(F)cc3)n2)cc1 (configuration not stated) | inactive
81 | CCOC(=O)[C@@H]1[C@H]2COc3ccc(Br)cc3[C@H]2N2C(=O)N(c3ccc(Cl)cc3)C(=O)[C@@]12C | -10.9 (active)
82 | COc1cc(OC)cc(C(=O)OCC(=O)Nc2sccc2C(N)=O)c1 | inactive
83 | COC(=O)c1c(NC(=O)C(=O)N2CCCCC2)sc2c1CC(C)(C)OC2 | inactive
84 | O=S(=O)(Cc1noc(-c2ccc(OC(F)(F)F)cc2)n1)c1ccc(F)cc1 | inactive
85 | CCn1c(=O)n(CC)c2cc(N3CCCC3)c(NC(=O)c3ccccc3Br)cc21 | inactive
86 | CCCC(C(=O)n1nc(C)cc1C)C(NS(=O)(=O)c1ccc(C)cc1)c1ccccc1 (configuration not stated) | inactive
87 | CCCC1=Nc2cc(C(=O)NCCN3CCCC3)ccc2Sc2ccccc21 | inactive
88 | COc1cc(C(=O)NCC(=O)N2CC=C(c3ccccc3)CC2)cc(OC)c1OC | inactive

Row | SMILES | B-score
89 | O=C(COC(=O)c1ncc(Cl)c(Cl)c1Cl)NC1CCS(=O)(=O)C1 (configuration not stated) | inactive
90 | C=CCN(N=Nc1cccc([N+](=O)[O-])c1)c1cccc([N+](=O)[O-])c1 | -11.2 (active)
91 | COc1cc(NC(=S)NCc2ccc(S(N)(=O)=O)cc2)cc(OC)c1 | inactive
92 | Cc1c(/C=N\NC(=O)c2cc3ccccc3o2)c2ccccc2n1C | -6.85 (active)
93 | Cc1ccc(NC(=O)NC(=O)c2ccccc2)cc1F | inactive
94 | O=C(NCCCO)c1cc2c([nH]c3ccccc32)c(-c2ccc(F)cc2)n1 | inactive
95 | C/C(=N\N(C)C)c1ccc(OCCOc2ccc([N+](=O)[O-])cc2)cc1 | inactive
96 | Cc1ccccc1NC(=O)CNc1ccccc1N1CCCCC1 | inactive
97 | COc1ccc(-c2nc(CCNC(=O)c3ccc(Br)o3)cs2)cc1 | -10.5 (active)
98 | O=C(CN1CCCCCC1)NCCN1C(=O)S/C(=C\c2ccccc2Cl)C1=O | inactive
99 | CC(=O)N(C1=C(Cl)C(=O)c2ccccc2C1=O)c1ccc(C(=O)O)cc1 | -6.74 (active)
100 | O=C(Nc1ccccc1)c1ccco1 | inactive
101 | COc1ccc(-c2csc(-c3cccs3)n2)cc1OC | inactive
102 | CC1(C)C2CC[C@]3(C)C(CC=C4[C@@H]5C[C@@](C)(CO)CC[C@]5(C(=O)O)CC[C@]43C)[C@@]2(C)CC[C@@H]1O (some centres not stated) | inactive
103 | Cc1cccc(N2CCN(C(c3ccc(N(C)C)cc3)c3nnnn3C(C)(C)C)CC2)c1C (configuration not stated) | -7.3 (active)
104 | CC(C)C[C@@H](CO)N1CCN(Cc2ccc(O)cc2)CCC1=O | inactive
105 | C#CC(C)(C)NC(=O)c1cnc(-c2ccccc2)nc1-c1ccccc1 | inactive
106 | CC1(C)CC(N2CCN(C(c3ccccc3)c3ccccc3)CC2)=CC(=[N+]2CCCCC2)C1 | -17.2 (active)
107 | Cc1cccc(N2CCN(C(c3ccccc3)c3nnnn3CC3CCCO3)CC2)c1C (configuration not stated) | inactive
